PubChem BioAssay (NCI)
Compounds without any hit were thinned out: in the full panel of roughly 79,000, 15% have a hit. A number with no mark means an inactive call. Activity calls are given as the source filed them. Cut-off read from the data, not from the text of the source: active = growth inhibition above about 70%; inactive = the rest. Where a SMILES comes first, the peptide text is derived from it. [ ]: non-standard residue; d: D form. The star is where a group is joined. ξ: configuration not given here. Cbz = O=C(OCc1ccccc1)*; ξT = CC(O)C(N)C(=O)O

Experiments:
[1] = NCI Yeast Anticancer Drug Screen. Data for the rad50 strain (AID 155);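 note: 0% = growth of vehicle-only cultures of the same strain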; settings: S. cerevisiae rad50 strain growth inhibition; at 50.0 µM; hits give high values
Outline: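 DNA repair mutant yeast, compound exposure, growth read-out; inhibition is taken relative to vehicle.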

[2] = NCI Yeast Anticancer Drug Screen. Data for the mec2-1 strain (AID 157); settings: S. cerevisiae mec2-1 strain, at 50.0 µM, hits give high values
Outline: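 Cells of the genetically defined mec2-1 yeast strain are incubated with test compound. Inhibition of growth is calculated against vehicle-treated controls.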

[3] = NCI Yeast Anticancer Drug Screen. Data for the sgs1 mgt1 strain (AID 161);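 note: 0% = growth of cultures given vehicle only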; settings: S. cerevisiae sgs1 mgt1 strain, at 50.0 µM, hits give high values
Outline: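 Read-out: growth inhibition vs vehicle controls. Cells: mutant yeast strain deficient in DNA damage repair.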

[4] = NCI Yeast Anticancer Drug Screen. Data for the cln2 rad14 strain (AID 165);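 note: 0% = growth equal to vehicle treated cultures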; settings: S. cerevisiae cln2 rad14 strain, at 50.0 µM, hits give high values
Outline: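 The screen exposed genetically defined yeast (cln2 rad14) to test compounds and scored growth inhibition relative to vehicle-treated controls.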

[5] = NCI Yeast Anticancer Drug Screen. Data for the bub3 strain (AID 167); settings: S. cerevisiae bub3 mutant strain, at 50.0 µM, hits give high values
Outline: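 In this screen, a yeast mutant lacking normal mitotic checkpoint function is challenged with compound. Relative growth versus vehicle gives the inhibition value.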

[6] = NCI Yeast Anticancer Drug Screen. Data for the mlh1 rad18 strain (AID 175); settings: S. cerevisiae mlh1 rad18 strain growth inhibition; at 50.0 µM; hits give high values
Outline: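 Compound-treated yeast growth, normalised to vehicle controls. Strain bears defined DNA repair mutations.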

SMILES	growth inhibition [1]	growth inhibition [2]	growth inhibition [3]	growth inhibition [4]	growth inhibition [5]	growth inhibition [6]
CCOC(=O)C(C(=O)OC(c1ccccc1)c1ccccc1)(C(c1ccccc1)c1ccccc1)C(c1ccccc1)c1ccccc1	0.45%	18%	1.65%	-9.25%	-1.4%	-10.8%
N#CC1CCCCCCCCCCC(=O)N(CCCl)C1=O (stereo unspecified)	-4.25%	-0.45%	13.2%	6.2%	-12.9%	-7.05%
CCOC(=O)CCCl	24%	15.6%	-2.95%	30.2%	31.3%	12.8%
C=CCC1(C(=O)NC)c2ccccc2-c2ccccc21	-8.85%	-6.4%	1%	-18.8%	43.1%	-38.1%
COCC1OC(OC2(COC)OC(COC)C(OC)C2OC)C(OC)C(OC)C1OC (stereo unspecified)	22.1%	-4.15%	-9.2%	-34.2%	-18.1%	5.6%
O=C(O)/C=C\C(=O)Nc1ccccc1Cl	-12.8%	-9.95%	10.9%	6.85%	13.4%	-10.8%
CCCCCCCCCc1ccc(COCC)cc1	-9.55%	11.9%	7.05%	-16%	22.1%	9.55%
Cc1ccc(Cc2cc(=O)[nH]c(=O)[nH]2)cc1	0.2%	-8.25%	-13.2%	-76.5%	2.7%	5.4%
Cc1c(CCCl)c(Cl)n2c(nc3ccccc32)c1C#N	38.7%	20.8%	39.4%	32.5%	22.8%	57.1%
O=P(O)(O)CN1CCN(CP(=O)(O)O)CCN(CP(=O)(O)O)CCN(CP(=O)(O)O)CC1	-39.9%	-16.8%	-8.75%	12.1%	-0.05%	-19.1%
O=c1[nH]c2ccccc2nc1/C=C/n1c(=S)[nH]c2ccccc21	-31.4%	-28.2%	-46.4%	-16.6%	-33.5%	-20.7%
CCCCN(CCCC)CCCNC(=O)OCC	-4.2%	-22.9%	-7%	14.6%	-26.8%	-6.2%
CC(C)CCC[C@@H](C)[C@H]1CC[C@H]2[C@@H]3CC[C@H]4N(C)[C@@H](Cc5ccccc5)CC[C@]4(C)[C@H]3CC[C@]12C	21.8%	27.6%	32.5%	24.7%	15.4%	-0.05%
Cc1ccc(S(=O)(=O)N/N=C/C(C)(C)C)cc1	17.4%	-3.25%	8.95%	-19%	-6.75%	16.6%
CCCCCCCCCCCC(=O)OC(COC(N)=O)COc1ccc(Cl)cc1 (stereo unspecified)	-34.2%	-59.5%	-18.9%	0.3%	-10.2%	-46.4%
Cc1cc2nc(C(O)C(O)C(O)C(O)c3nc4cc(C)c(C)cc4[nH]3)[nH]c2cc1C (stereo unspecified)	18.9%	3.35%	-9.2%	-1.2%	-8.65%	-0.85%
Oc1cc(-c2ccc(Cl)cc2)cn2c1nc1ccccc12	-13.3%	-23.8%	-38.5%	-24.1%	-5.75%	-50%
CC(C)(C)C(=O)N1C(C(=O)O)Cc2ccccc2[C@@H]1Cc1ccccc1 (stereo partly specified)	-6.9%	-7.25%	-16.1%	22.5%	-11.1%	-29.5%
c1ccc(-c2cccc(-c3ccccc3)n2)cc1	20.5%	33.9%	-1.4%	-10.8%	-24.3%	28.7%
O=C(NP(=O)(O)NC(Cc1ccccc1)C(=O)O)OCc1ccccc1 (stereo unspecified)	-7.45%	-6.65%	4.1%	-18.9%	1.8%	-12.2%
COc1ccc(OC)c(C2=CCCCCC2)c1	7.6%	-6.15%	3.1%	-22.1%	-7.85%	13.5%

SMILES	growth inhibition [1]	growth inhibition [2]	growth inhibition [3]	growth inhibition [4]	growth inhibition [5]	growth inhibition [6]
CCOC(=O)Nc1cc(Nc2ccc(Cl)cc2)c2nc(-c3ccc(Cl)cc3)c(-c3ccc(Cl)cc3)nc2n1	44.7%	-0.9%	36.1%	20.9%	-0.75%	8.8%
CC(=O)Oc1ccc2c(=O)c(C(C)=O)coc2c1	7.45%	-11.3%	-3.15%	14.4%	4.2%	14.7%
c1nnc2c3c4c(sc3ncn12)CCCC4	0.4%	-5.05%	2.4%	-24.7%	-0.1%	4.55%
CC1=COC(=O)[C@@H]2[C@@H](C)CC[C@@H]12	1.1%	-3.65%	-9.6%	10.3%	6.05%	-4.2%
O=C1CCC([N+](=O)[O-])C(c2ccccc2Cl)N1 (stereo unspecified)	10.7%	-15.9%	20.1%	-0.9%	29.7%	20.5%
NC(Cc1ccccc1)C(=O)O (stereo unspecified)	-20.7%	-12.4%	-33.9%	-73.7%	-24.9%	-20.6%
NC1(C(=O)OCc2ccccc2)CCCC1	18.6%	-5.45%	-14.1%	1.9%	-1.7%	37.9%
Nc1nc2ncc(=O)[nH]c2c(=O)[nH]1	-35.1%	-4.2%	-8.55%	-31.3%	20.3%	-8.4%
COc1cc(OC)c(NC(=O)/C=C/c2ccccc2)cc1Cl	-3.45%	-75.7%	7.85%	-21.4%	11.2%	21%
O=[N+]([O-])c1cccc(C2=NOC3CCCC23)c1 (stereo unspecified)	17.6%	-7.6%	15.2%	13.8%	-8.3%	16.9%
CCCCNCCOC(=O)c1ccc(N)cc1	2.9%	2%	1.9%	16.4%	10.1%	12.1%
CC(O)C(NC(=O)CNC(=O)CNC(=O)OCc1ccccc1)C(=O)O (stereo not drawn) (Cbz-Gly-Gly-[ξT]-OH)	7.2%	-3.25%	-2.45%	16.4%	6.65%	3.05%
Cc1nc2c(o1)C(=O)c1ccccc1C2=Nc1ccc(N2CCOCC2)cc1	78.9% (active)	29.7%	13.2%	-1.15%	11.9%	39.1%
O=C1Sc2ccccc2C(=O)N2CCCC12 (stereo unspecified)	-20.8%	-8.25%	-11.5%	3.2%	8.2%	-10.2%
COc1cc(O)c2c(=O)c(OC)c(-c3ccc4c(c3)OCO4)oc2c1	4.6%	6.2%	-9.85%	2.35%	-24.2%	-44.4%
O=C(O)c1[nH]c2ccccc2c(=O)c1-c1ccccc1	11.7%	-31.5%	0.95%	-14.3%	1.05%	-19.4%
CC(C)(C#CCOC(=O)c1ccc([N+](=O)[O-])cc1)OC(=O)c1ccc([N+](=O)[O-])cc1	9.25%	-3.7%	18.5%	32.1%	1.5%	5.35%
CCCC1(CC)COC(c2ccc(C)cc2)OC1 (stereo unspecified)	13.8%	0.9%	-7.6%	5.85%	11.8%	3.35%
CC(C(=O)O)C(C)C(=O)O (stereo unspecified)	3.3%	4.15%	9.8%	6.45%	5.1%	14.2%
CCCCN(CCCC)CC(=O)NC(N)=O	4.6%	0.9%	-6.95%	-2.8%	10.3%	-6.8%
